Source: PubChem BioAssay
RORg inh: inhibitors of mouse ROR gamma transcriptional activity | P51450 | Drosophila S2 Gal4-RORgamma UAS-luciferase reporter, 20 h | Potency, µM (titrated, usually from 53.6 µM), most hits filed as inhibitors | 310,000 tested, 5.4% active; note: nearly all actives have a fitted effect of over 60% in size
Target sequence (P51450 whole entry, looked up, the tested form may be a part): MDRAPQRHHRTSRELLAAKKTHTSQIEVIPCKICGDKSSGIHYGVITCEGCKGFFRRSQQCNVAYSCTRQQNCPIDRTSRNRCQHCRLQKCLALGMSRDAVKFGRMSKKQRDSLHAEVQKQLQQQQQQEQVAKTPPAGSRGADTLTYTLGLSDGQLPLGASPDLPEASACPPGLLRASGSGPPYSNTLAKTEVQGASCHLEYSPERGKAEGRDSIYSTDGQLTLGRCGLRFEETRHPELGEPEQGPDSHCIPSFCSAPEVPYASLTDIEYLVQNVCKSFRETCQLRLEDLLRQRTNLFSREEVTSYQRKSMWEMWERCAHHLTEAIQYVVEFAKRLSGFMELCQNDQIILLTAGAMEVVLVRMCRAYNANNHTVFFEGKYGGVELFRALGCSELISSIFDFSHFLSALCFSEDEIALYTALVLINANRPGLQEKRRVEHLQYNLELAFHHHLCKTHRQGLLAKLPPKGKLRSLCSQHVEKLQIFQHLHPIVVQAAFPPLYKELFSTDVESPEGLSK
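In this cell-based reporter format, copper sulfate (700 uM final) drives Gal4–ROR gamma fusion expression from a metallothionein promoter in Drosophila Schneider cells; compounds preincubated 1 hr, reporter read after 20 hr at ambient temperature.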
Gal4-VP16 FLuc: Gal4-VP16 reporter inhibition counter-screen. Drosophila S2 Gal4-VP16 UAS-luciferase, luminescence, 20 h. 310,000 tested, 3.5% active. Potency, µM (highest dose often 53.6 µM), usual class: inhibitors;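 note: Gal4-VP16 expression switched on by copper sulfate through the metallothionein promoter; nearly all actives have a fitted effect of over 50% in size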
KB-3-1 cytotox: KB-3-1 parental cell cytotoxicity; KB-3-1 viability, CellTiter-Glo ATP luminescence, 72 h; Potency, µM (top dose mostly 46.1 µM), actives largely listed as cytotoxic; 400,000 tested, 1.4% active; note: nearly all actives have a fitted effect of over 60% in size
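KB-3-1 parental drug-naive adenocarcinoma cells in DMEM/10% FBS, incubated 72 h at 37 C with pin-transferred compounds across a concentration series. Viability by CellTiter-Glo luminescence; concentration-response curves fitted after normalization.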
KB-V1 cytotox: kills drug-selected multidrug resistant KB-V1 cells; 400,000 tested, 3.4% active; KB-V1 MDR cells viability, CellTiter-Glo, 72 h; Potency, µM (highest dose often 46.1 µM), most hits filed as cytotoxic; AID 1347076; note: nearly all actives have a fitted effect of over 60% in size
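Readout: CellTiter-Glo luminescence, 10 min after addition. Cells: KB-V1 MDR subline, 72 h at 37 degrees C with compound. Analysis: corrected, normalized data fitted to concentration-effect curves.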
MCF10A rerep: inducers of DNA re-replication in MCF 10A breast cells; MCF 10A DNA re-replication, Hoechst nuclear intensity, 48 h; AID 624296; 350,000 tested, 2.9% active; Potency, µM (doses to about 46.1 µM), hits mostly activators; note: nearly all actives have a fitted effect of over 50% in size
SW480 rerep: DNA re-replication induction in SW480 cells; SW480 DNA re-replication, Hoechst DNA content imaging, 48 h; Potency, µM (highest dose often 46.1 µM), actives largely listed as activators; 340,000 tested, 1.8% active; AID 624297; note: nearly all actives have a fitted effect of over 55% in size
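Quantitative HTS format with DMSO vehicle controls; 48 hr drug incubation at 37 C, then 40 min Hoechst staining and scanning imager measurement at 405 nm excitation.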
Numbers stand for hits; 0 = inactive; ? = inconclusive; - = no result shown; ! = not confirmed by another sample; [ ] = another dose, or the depositor's remark. An excerpt weighted towards active compounds, which were near 10% of everything screened. Calls come from the whole dose curve; as a rule, active = well fitted curve in the direction sought with a large enough effect; inconclusive = small, poorly fitted or top-dose-only effect, or another doubt; inactive = no such curve, though single readings can be large; an effect the other way counts as inactive or inconclusive.

SMILES	RORg inh	Gal4-VP16 FLuc	KB-3-1 cytotox	KB-V1 cytotox	MCF10A rerep	SW480 rerep
COc1cc(OC)cc(C(=O)N2CCN(C(=O)c3ccc(-c4ccccc4)cc3)CC2)c1	1.1µM	7.1µM	0	?	0	0
CCc1nc(SC)ncc1C(=O)NCc1cccc(Br)c1	-	-	0	0	-	-
COc1cc(OC)c(NC(=O)Cn2c(=O)nc(-c3ccccc3)c3ccccc32)cc1Cl	-	-	0	0	-	-
COc1cccc(NC(=O)CC(C)S(=O)(=O)c2ccc3c(c2)NC(=O)CO3)c1 (configuration not stated)	-	-	0	0	-	-
CCn1c2ccccc2c2cc(NS(=O)(=O)c3ccccc3C)ccc21	0	0	16µM	?	?	?
Cc1ccc(NC(=O)CN(c2ccccc2)S(=O)(=O)N(C)C)cc1Cl	-	-	?	12µM	-	-
COc1ccc(C(=O)c2sc(Nc3ccccc3)nc2N)cc1	?	0	0	13µM!	?	?
Cc1cc(C)cc(OCC(=O)Nc2nc(-c3ccccn3)cs2)c1	-	-	?	?	?	0
CCn1c(SC(C)C(=O)NCc2ccco2)nnc1-c1ccccc1 (configuration not stated)	-	-	?	0	-	-
O=C1c2[nH]nc(-c3ccccc3O)c2C(c2cccc(Br)c2)N1Cc1ccncc1 (configuration not stated)	-	-	2.6µM	?	-	-
COc1cccc(-c2cc3nc(-c4ccccc4)cc(N4CCCC(O)C4)n3n2)c1 (configuration not stated)	0	0	0	0	18µM	15µM
Cn1cnnc1SC1CCCCC1NS(=O)(=O)c1ccccc1 (configuration not stated)	0	0	0	0	0	0
COc1ccccc1CNC(=O)C1CCC(CNS(=O)(=O)c2ccc3c(c2)CCCC(=O)N3)CC1 (configuration not stated)	-	-	0	?	-	-
CCOC(=O)c1ccc(NC(=O)c2ccc3c(c2)C(=O)N(CC2CCCO2)C3=O)cc1 (configuration not stated)	0	?	-	-	0	0
COc1cc(-c2nc(S(=O)(=O)c3ccc(Cl)cc3)c(N3CCOCC3)o2)cc(OC)c1OC	0	0	0	0.52µM	0	0
Cc1cccc(Cn2cc3c(=O)n(CC(=O)Nc4cccc(C)c4C)nc-3c3cc(F)ccc32)c1	-	-	0	0	-	-
O=C(CSc1ncccc1-c1nc2ccccc2[nH]1)Nc1ccc2c(c1)OCCO2	?	0	0	9.2µM	0	0
COc1ccc(NC(=O)C/C(C)=N/NC(=O)c2cccs2)c([N+](=O)[O-])c1	20µM	17.8µM	0	0	0	0
COC(=O)c1cccc(NC(=S)NCCC2=CCCCC2)c1	3.2µM	?	?	?	0	0[9.22 µM]
O=C(CCNS(=O)(=O)c1ccc2ccccc2c1)NCCOc1ccccc1	-	-	0	0	0	0
Cc1ccc2c(=O)cc(C(=O)Nc3c(C(=O)c4ccccc4)oc4ccccc34)oc2c1C	-	-	0	0	-	-
CC1=C(C(N)=O)C(c2ccccc2F)NC(=O)N1 (configuration not stated)	0	0	0	0	0	0
COc1ccc2ccccc2c1CNCCCN1CCOCC1	0	0	0	0	0	0
c1ccc(N/N=C2\CCCc3ccccc32)nc1	12.6µM	?	0	0	0	0
CC(C)NC(=S)NNc1ncnc2sc3c(c12)CC(C)(C)OC3	-	-	0	0	0	0
SMILES	RORg inh	Gal4-VP16 FLuc	KB-3-1 cytotox	KB-V1 cytotox	MCF10A rerep	SW480 rerep
OC(CNCc1ccncc1)c1ccccc1 (configuration not stated)	0	0	0	0	0	0
COc1ccc(OCC(=O)N/N=C2\CCCCc3ccccc32)cc1	0	0	0	0	0	?
COC(=O)C1=C(C)NC(=O)CC1c1cc(Br)ccc1F (configuration not stated)	0	0	0	?	0	0
O=C(c1ccc(S(=O)(=O)Nc2cccc(C(F)(F)F)c2)cc1)N1CCN(c2ccccc2O)CC1	-	-	?	20.6µM	?	0
Cc1ccc(S(=O)(=O)Nc2cccc(Cl)c2)cc1NC(=O)C1CC1	-	-	?	20.6µM	0	0
Cc1ccc(NC(=O)Cn2c(=O)n(Cc3ccc4c(c3)OCO4)c(=O)c3ccc(C(=O)NC4CCCCC4)cc32)cc1	-	-	0	0	-	-
O=C(c1cc(N2C(=O)C3C4CCC(C4)C3C2=O)ccc1Cl)N1CCN(c2ccc(F)cc2)CC1 (configuration not stated)	?	0	?	2.59µM	?	0
O=C(CSc1n[nH]c(-c2ccccc2O)n1)N1CCCc2ccccc21	11.2µM	0	?	?	?	?
COc1ccc(OC)c(NC(=O)c2[nH]c(C)c(C(C)=O)c2C)c1	0	0	0	16µM	0	0
O=C(c1cc(-c2cccc(O)c2)on1)N1CCCCC1	0.71µM	0	0	0	0	0
COc1ccc(-n2c(Cc3ccccc3)nnc2SCc2nc(-c3cccs3)no2)cc1	-	-	0	0	-	-
O=C(CN1C(=O)/C(=C2\SC(=S)N(C3CCS(=O)(=O)C3)C2=O)c2ccccc21)Nc1ccccc1 (configuration not stated)	0.891µM	0	0	0	0	0
